Experimental data published in PubChem BioAssay AID2284151 (EPA ToxCast).
Records with an inconclusive call do not appear. Calls of active or inactive are those of the source. Rule for the calls: active = hit-call score of the fitted dose curve at least 0.9, where 1 is the maximum; inactive = score below 0.9.

The compounds below were run against human Cholecystokinin Receptor CCK2 (CCKB) Agonism, CCKBR (gene 887) (UniProt P32239) (assay: ERF_FR_GPCR_hCCKBR: Eurofins (ERF) G Protein-Coupled Receptor (GPCR) Radioligand Binding LeadHunter Assay for human Cholecystokinin Receptor CCK2 (CCKB) Agonism).
Sequence of human Cholecystokinin Receptor CCK2 (CCKB) Agonism, CCKBR (gene 887) (P32239 whole entry, looked up): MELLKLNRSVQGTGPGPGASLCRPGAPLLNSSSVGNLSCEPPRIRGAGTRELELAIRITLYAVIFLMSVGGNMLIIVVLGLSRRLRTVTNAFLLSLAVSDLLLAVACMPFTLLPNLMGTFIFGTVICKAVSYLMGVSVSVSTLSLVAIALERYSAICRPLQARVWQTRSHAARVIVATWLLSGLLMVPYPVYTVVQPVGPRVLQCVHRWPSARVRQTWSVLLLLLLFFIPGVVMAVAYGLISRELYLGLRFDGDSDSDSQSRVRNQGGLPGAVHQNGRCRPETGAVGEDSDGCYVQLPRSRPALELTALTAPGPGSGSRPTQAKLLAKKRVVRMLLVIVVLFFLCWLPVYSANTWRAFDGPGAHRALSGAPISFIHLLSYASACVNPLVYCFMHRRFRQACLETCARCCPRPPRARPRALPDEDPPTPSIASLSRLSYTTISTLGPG
Method: ERF_FR_GPCR_hCCKBR is a biochemical, single-readout assay that uses extracted gene-proteins in a cell-free assay. Measurements were taken 1 hour after chemical dosing in a 96-well plate. See CCK2 (CCKB) Human Cholecystokinin GPCR Binding (Agonist Radioligand) Assay, Cerep.ERF_FR_GPCR_hCCKBR is an assay component calculated from the ERF_FR_GPCR_hCCKBR assay. It is designed to measure radioligand binding using a type of binding reporter as detected by scintillation counting with radiometry technology.Data from the assay component ERF_FR_GPCR_hCCKBR was analyzed at the assay endpoint, ERF_FR_GPCR_hCCKBR, in the positive analysis fitting direction relative to DMSO as the negative control and baseline of activity. Using a type of binding reporter, […] activity can be used to understand changes in binding as they relate to gene CCKBR. To generalize the intended target to other relatable targets, this assay endpoint is annotated to the gpcr intended target family, where the subfamily is cholecystokinin.
Human cells are incubated for 60 minutes at room temprature with [125I]CCK-8s ligand (0.08 nM) and CCK-8s as control inhibitor.Test Sample Requirements: Minimum for 1) Screen: 60 ul of 10 mM stock -OR- 1 mg (pre-weighed) for 10 uM final testing. 2) Dose Response: 90 ul of 10 mM stock -OR- 1 mg (pre-weighed) for a top concentration at 10 uM.

| SMILES | AC50 |
| --- | --- |
| O=C(/C=C/c1ccc(O)cc1)CC(=O)/C=C/c1ccc(O)cc1 | 3.43 µM (active) |
